The whole screen tested about 52,000 compounds, of which about 4,300 (8.3%) were called active. Rule as the data show it: active = survival mostly below about 52% (no sharp cut-off); inactive = mostly above about 56%. Shown is part of a subset that was picked to be rich in actives.
Tested on: DeltatarO mutant
Experiment: growth inhibition of S. aureus wild type versus tarO mutant, primary screen, teichoic acid synthesis inhibitors, RN4220, OD600 (AID 463173)
Settings: OD600, 18 h, hits give low values, screened at 18.75 µg/mL (by protocol)

Row | Compound | survival
1 | COC(=O)c1ccc(NC(=O)C2(S(=O)(=O)c3ccc(C)cc3)CC2)cc1 | 134% (inactive)
2 | Cc1ccc(CN(C(=O)COc2ccc(Cl)c(C)c2)c2ccccn2)o1 | 52% (inactive)
3 | COc1cc(CNC(=O)C2CCCCN2S(=O)(=O)c2ccc(F)cc2)cc(OC)c1OC (configuration not stated) | 83% (inactive)
4 | COC(=O)c1ccc(Cn2c(=O)cc(C)c3c(C)nn(C)c32)cc1 | 66% (inactive)
5 | CCc1ccc(NC(=O)Cn2c(=O)n(-c3ccccc3)c(=O)c3ccc(C(=O)NCc4ccc5c(c4)OCO5)cc32)cc1 | 112% (inactive)
6 | O=c1[nH]c2cc3c(cc2cc1C(c1nnnn1C1CCCC1)N1CCc2ccccc21)OCCO3 (configuration not stated) | 64% (inactive)
7 | COc1cn(CC(=O)Nc2c(C)cc(C)cc2C)c(CN2CCCCC2)cc1=O | 98% (inactive)
8 | O=C(NC1CCCC1)c1ccc2c(=O)n(Cc3ccccc3)c(SCc3cccc([N+](=O)[O-])c3)nc2c1 | 106% (inactive)
9 | CC1CCc2nc(NC(=O)Cc3ccc(Cl)cc3)sc2C1 (configuration not stated) | 46% (active)
10 | Cc1ccc(Sc2c(C(=O)NCc3ccccc3C)[nH]c3ccccc23)cc1 | 77% (inactive)
11 | N#CC(C#N)=Cc1cn(CCOc2ccc3c(c2)OCO3)c2ccccc12 | 98% (inactive)
12 | CN(C)c1ccc(C(CNS(=O)(=O)c2ccccc2)N2CCc3ccccc32)cc1 (configuration not stated) | 99% (inactive)
13 | Cc1cc(=O)[nH]c2nnc(SCc3ccc(Cl)cc3Cl)n12 | 123% (inactive)
14 | CSc1ncc(C(=O)NCc2ccccc2)c(-c2ccccc2)n1 | 37% (active)
15 | O=C(c1ccc(F)cc1)n1nc(-c2cccnc2)nc1NCc1ccccc1 | 71% (inactive)
16 | COc1ccc(Cl)cc1NC(=O)C1CCN(S(=O)(=O)c2ccc3c(c2)CC(C)N3C(C)=O)CC1 (configuration not stated) | 92% (inactive)
17 | CC(=O)c1cc(-c2ccc(F)cc2)n(CC(=O)NC2CCC(C)CC2)c1C (configuration not stated) | 67% (inactive)
18 | Cc1ccc(Cn2cnc3nc4c(cc3c2=O)CC(C)CC4)cc1 (configuration not stated) | 20% (active)
19 | CCS(=O)(=O)N1CCc2cc(C(=O)Nc3cc(OC)c(Cl)cc3OC)ccc21 | 43% (active)
20 | CC(=O)c1ccc(NC(=O)c2cc(C)nc3c2c(C)nn3-c2ccc(C)cc2)cc1 | 102% (inactive)
21 | COc1ccc(Cl)cc1NC(=O)[C@H]1O[C@@H]2OC(C)(C)O[C@@H]2[C@H]2OC(C)(C)O[C@H]21 | 83% (inactive)
22 | CCn1c(=O)c2sccc2n2c(CCCC(=O)N3CCN(c4ccccc4OC)CC3)nnc12 | 91% (inactive)
23 | O=C1C2C(C(=O)N1CC1CCCO1)C1C=CC2C12CC2 (configuration not stated) | 80% (inactive)

Row | Compound | survival
24 | CCC(=O)N1CCc2cc(Br)cc(S(=O)(=O)CCC(=O)Nc3ccc(C)c(F)c3)c21 | 86% (inactive)
25 | CCOc1cccc(CNc2ccc(O)cc2)c1OCc1ccccc1Cl | 68% (inactive)
26 | Cc1cccc(NC(=O)CCCn2c(C)c3cnn(-c4ccccc4)c(=O)c3c2C)c1C | 71% (inactive)
27 | Cc1ccc(-c2cnc(NCc3ccc(C(C)C)cc3)n2C)cc1 | -4% (active)
28 | COCCCNC(=O)c1cc2c(=O)oc3ccc(C)cc3c2s1 | 68% (inactive)
29 | CCc1ccc(C2C(C(=O)Nc3ccccc3)=C(C)Nc3c(C(=O)Nc4ccc(C)cc4)cnn32)cc1 (configuration not stated) | 17% (active)
30 | CCc1nn(Cc2ccc(Cl)cc2)c(=O)c2cc3cc(C)ccc3n12 | 94% (inactive)
31 | Cc1ccc(N2CC(NC(=O)/C=C\c3ccc4c(c3)OCO4)CC2=O)cc1 (configuration not stated) | 91% (inactive)
32 | Cc1ccc(C)c(CN2C(=O)c3ccccc3S(=O)(=O)c3ccc(C(=O)Nc4ccccc4C(F)(F)F)cc32)c1 | 84% (inactive)
33 | COc1ccc(N2CCN(C(=O)CCn3c(=O)c4cccn4c4cccnc43)CC2)cc1 | 80% (inactive)
34 | O=C(Nc1ccc(F)cc1F)C(Cc1ccccc1)N1Cc2ccccc2C1=O (configuration not stated) | -4% (active)
35 | CC1CCN(C(=O)c2c(NC(=O)c3ccccc3F)sc3c2CCC(C(C)(C)C)C3)CC1 (configuration not stated) | -4% (active)
36 | N#CSc1ccc(NCCO)cc1C(F)(F)F | 95% (inactive)
37 | Cc1ccc(CNC(=O)Cn2c(=O)n(Cc3ccc(F)cc3)c(=O)c3sc4ccccc4c32)cc1 | 92% (inactive)
38 | O=C(Cn1c(=O)nc(-c2ccccc2)c2cc(Cl)ccc21)N1CCN(c2ccc(F)cc2)CC1 | 99% (inactive)
39 | COCCCNc1c2c(nc3ccccc13)CCC2 | 125% (inactive)
40 | O=C(NCc1ccccc1F)C(=O)NCC(c1ccco1)S(=O)(=O)c1ccccc1 (configuration not stated) | -5% (active)
41 | O=C(Oc1ccc2c(c1)OCO2)c1cccc(S(=O)(=O)N2CCCC2)c1 | 58% (inactive)
42 | O=C(CC1CCCCC1)Nc1ccccn1 | 73% (inactive)
43 | CCN1CCN(C(=O)c2cnn(-c3ccc(F)cc3F)c2C2CCN(C(=O)OC(C)(C)C)CC2)CC1 | 86% (inactive)
44 | Cc1cccc(-c2noc(CNC(=O)c3ccccc3Br)n2)c1 | 72% (inactive)
45 | CCCCN(CC)C(=O)CSc1nc2n[nH]c(C)c2c(=N)n1-c1cccc(Cl)c1 | 17% (active)
46 | Cc1cccc(NC(=O)c2c(C)cc(C)nc2SCC(=O)c2ccccc2)c1 | 40% (active)

Row | Compound | survival
47 | CCc1ccc(OCC2c3cc(OC)c(OC)cc3CCN2C(=O)Cc2ccc(OC)c(OC)c2)cc1 (configuration not stated) | 76% (inactive)
48 | COc1cccc(NC(=O)CCN2C(=O)c3ccccc3Sc3ncccc32)c1 | 102% (inactive)
49 | O=c1c2cc3c(cc2n(Cc2cccc(Cl)c2)c(=O)n1Cc1nc(-c2ccccc2)no1)OCO3 | 61% (inactive)
50 | Cc1cc(C)c(NC(=O)C2CCN(c3nnc(C)c4c(C)n(-c5ccccc5)nc34)CC2)c(C)c1 | 52% (active)
51 | COc1ccc(NC(=O)CSc2nc(-c3cccs3)cc(C(F)(F)F)n2)c(OC)c1 | 57% (inactive)
52 | Cc1ccc2c(c1)C(c1ccc(F)cc1)N(C(=O)COc1ccc(Cl)cc1Cl)CC(=O)N2 (configuration not stated) | 45% (active)
53 | Cc1cccc(Cc2c(C)nc3nc(SCC(=O)NCc4ccc(F)cc4)nn3c2C)c1 | 56% (inactive)
54 | COc1ccc(/C=C2\SC(=S)N(CCC(=O)NCCO)C2=O)cc1 | 104% (inactive)
55 | Cc1ccccc1CN1C(=O)c2ccccc2S(=O)c2ccc(C(=O)NCc3ccco3)cc21 (configuration not stated) | 71% (inactive)
56 | COc1ccc(NC(=O)c2cnn(-c3ccc(F)cc3F)c2C2CCN(C(=O)OC(C)(C)C)CC2)cc1Cl | 72% (inactive)
57 | COc1ccc(N(C(=O)c2ccccc2)S(=O)(=O)c2ccc3c(c2)n(C)c(=O)n3C)cc1 | 89% (inactive)
58 | COc1ccc(C)cc1NS(=O)(=O)c1cc2c3c(c1)CC(=O)N3CCC2 | 105% (inactive)
59 | CCN(CC)CCNC(=O)C(=O)NCC(c1cccnc1)N1CCN(c2ccc(F)cc2)CC1 (configuration not stated) | 79% (inactive)
60 | CCCCn1c(CNC(=O)C23CC4CC(CC(C4)C2)C3)nnc1SCC(=O)Nc1ccc(C)cc1 | 36% (active)
61 | Cc1cccc(C(=O)Nc2c(-c3ccc(F)cc3)nc3ccccn23)c1 | 91% (inactive)
62 | COC(=O)c1cc2oc(C)cc2n1CC(=O)Nc1cc(Cl)ccc1OC | 77% (inactive)
63 | O=C(COC(=O)CCCC1=NS(=O)(=O)c2ccccc2N1)Nc1ccc(Br)cc1 | 72% (inactive)
64 | O=C(Nc1nnc(S(=O)(=O)N2CCCc3ccccc32)s1)c1cccc(Cl)c1 | 3% (active)
65 | Cc1cc(O)c(C(c2ccccc2Cl)N2CCCCC2)c(=O)n1Cc1ccco1 (configuration not stated) | 76% (inactive)
66 | CCOC(=O)c1ccc(CN(Cc2ccccc2C)S(=O)(=O)c2ccc(C(C)(C)C)cc2)cc1 | 83% (inactive)
67 | Cc1ccc(Sc2c(C)nn(C(=O)COc3ccccc3)c2C)cc1 | 25% (active)
68 | COc1ccccc1-c1nc(SCC(=O)NCc2ccc(C)cc2)c2c(=O)n(C)c(=O)n(C)c2n1 | 69% (inactive)
69 | COc1cccc(OC)c1C(=O)Nc1ccc2c(c1)N(C(C)=O)CCC2 | 78% (inactive)

Row | Compound | survival
70 | COc1cc(NC(=O)CC(c2cccs2)N2Cc3ccccc3C2=O)cc(OC)c1OC (configuration not stated) | 49% (inactive)
71 | COc1ccc(CNC(=O)Cn2ccc3cc(S(=O)(=O)N4CCCCC4)ccc32)c(OC)c1 | 72% (inactive)
72 | Cc1cccc(N2CCN(C(=O)C3CCN(Cc4nc(-c5ccc(Cl)cc5)oc4C)CC3)CC2)c1C | 60% (inactive)
73 | CCOC(=O)c1cc(NC(=O)c2ccc(F)cc2)c(=O)n2c1oc1ccccc12 | 54% (inactive)
74 | COc1cccc2sc(NC(=O)CS(=O)(=O)c3ccc(C)cc3)nc12 | 101% (inactive)
75 | CCOc1ccc(CCNc2ncnc3onc(C)c23)cc1OCC | 71% (inactive)
76 | COc1cccc(NC(=O)c2sc3nc(C)c(C(=O)Nc4ccc(C)cc4C)c(-c4cccs4)c3c2N)c1 | 122% (inactive)
77 | CCOc1ccc(-c2nc(SCC(=O)c3ccccc3)n[nH]2)cc1 | 179% (inactive)
78 | COc1cccc(C2=NN(C(C)=O)C(c3cn(-c4ccccc4)nc3-c3cccs3)C2)c1 (configuration not stated) | 170% (inactive)
79 | Cc1cc(SCC(=O)NCc2ccccc2Cl)nc(=O)[nH]1 | 96% (inactive)
80 | COC(=O)c1c(C)sc(-c2c(-c3cccc(Cl)c3)[nH]c3c2c(=O)[nH]c(=O)n3C)c1O | 113% (inactive)
81 | CCOc1ccc(CCNC(=O)CCCn2c(=O)c3cccn3c3cccnc32)cc1OCC | 93% (inactive)
82 | Cc1ccc(S(=O)(=O)c2nc(-c3ccco3)oc2SC(C)c2ccccc2)cc1 (configuration not stated) | 45% (active)
83 | CCS(=O)(=O)c1oc(-c2ccc(F)cc2)nc1S(=O)(=O)c1ccccc1 | -5% (active)
84 | CCc1c(C)c(C#N)c2nc3ccccc3n2c1Nc1cccc(C(F)(F)F)c1 | 39% (active)
85 | COc1ccc(-n2c(-c3ccc(C)cc3)cc3c2CC(C)(C)CC3=O)c(OC)c1 | 101% (inactive)
86 | CCCCOc1cccc(C(=O)N(Cc2ccc(N(C)C)cc2)C2CCS(=O)(=O)C2)c1 (configuration not stated) | 56% (inactive)
87 | CCC(=O)N1CCc2cc(Br)cc(S(=O)(=O)CCC(=O)NCc3ccc(F)cc3)c21 | 80% (inactive)
88 | Cc1oc(-c2ccccc2Cl)nc1CS(=O)CC(=O)NCc1ccccc1Cl (configuration not stated) | 54% (inactive)
89 | Cc1ccc(NC(=O)Cn2nc(C)c3nn(-c4ccc(Cl)cc4)c(C)c3c2=O)cc1C | 75% (inactive)
90 | O=C(Cn1c(C(=O)NCC2CCCO2)cc2sccc21)c1ccccc1 (configuration not stated) | 103% (inactive)
91 | CCn1c(CNC(=O)C(OC)c2ccccc2)nnc1SC (configuration not stated) | 87% (inactive)
92 | Cc1cc(C)c2oc(-c3cccc(NC(=O)c4ccc(Br)o4)c3)nc2c1 | 34% (active)

Source: PubChem BioAssay AID463173 (ICCB-Longwood Screening Facility, Harvard Medical School, 2010)
